Where a name gives a salt, the structure may show the parent alone. ± gives the standard deviation of the averaged measurements.
Key:
Molm13 = experiment: cell viability relative to DMSO control (bortezomib = 0%); higher = less growth inhibition; settings: 10 nM; 72 h
Method in brief: (§1)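 In duplicate runs, a library of 679 approved and investigational compounds in 384-well plates received acute myeloid leukemia cells at 1000 cells per well in 50 µL, with each compound at a single 10 nM dose for 72 h. CellTiter-Glo luminescence, read on an EnVision reader, served as the viability measure. Each plate was normalized by linear regression between DMSO-treated cells (100%) and positive-control-treated cells (0%).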

Mv4-11 = experiment: as above; settings: 10 nM; 72 h
Method in brief: as §1

| Compound | cell viability (Molm13) [%] | cell viability (Mv4-11) [%] |
| --- | --- | --- |
| COc1ccc(S(=O)(=O)Nc2ccccc2CN(C)C/C=C/c2ccc(Cl)cc2)cc1 [KN-92 (hydrochloride)] | 129 ± 18 | 109 ± 10 |
| O=C(NCc1ccccc1)c1csc(Nc2ccncn2)n1 [Thiazovivin] | 115 ± 7.6 | 113 ± 3.7 |
| COC(=O)C1=CC[C@@]23CC[C@@H]([C@@](C)(/C=C/C=C(\C)C(=O)O)OC2=O)[C@@]3(OC(C)=O)CC1 [Pseudolaric Acid B] | 101 ± 3.5 | 104 ± 11 |
| Nc1cccc(-c2nc(N3CCOCC3)c3oc4ncccc4c3n2)c1 [PIK-inhibitors] | 82.5 ± 19 | 103 ± 15 |
| CC[C@H](CO)Nc1nc(NCc2ccccc2)c2ncn(C(C)C)c2n1 [(R)-Roscovitine] | 105 ± 9.1 | 103 ± 15 |
| N#Cc1c(-c2ccccc2)cc(-c2cc(Br)ccc2O)[nH]c1=O | 125 ± 30 | 114 ± 9.7 |
| O=C(Nc1ccc2[nH]nc(-c3ccncc3)c2c1)[C@@H]1CCN(CC(=O)N2CCN(c3ccc(-c4ncccn4)cc3)CC2)C1 | 92 ± 12 | 95.8 ± 19 |
| Oc1cc(-c2nc(-c3ccccc3)[nH]c2-c2ccncc2)ccc1Cl | 105 ± 34 | 105 ± 3.6 |
| O=C(Nc1cccc(Cl)c1)Nc1ncc(CCNc2ncnc3ccsc23)s1 [SNS-314 Mesylate] | 64.7 ± 13 | 84.75 ± 0.26 |
| CNC(=O)c1cc(Oc2ccc(NC(=O)Nc3ccc(Cl)c(C(F)(F)F)c3)cc2)ccn1 [Sorafenib tosylate] | 63.1 ± 6.6 | 69.2 ± 10 |
| C=CCc1ccc(O)c(-c2ccc(O)c(CC=C)c2)c1 [Honokiol] | 105 ± 5.5 | 112 ± 14 |
| CC(=O)O[C@H]1C(=O)[C@@]2(C)[C@H]([C@H](OC(=O)c3ccccc3)[C@]3(O)C[C@H](OC(=O)[C@H](O)[C@@H](NC(=O)c4ccccc4)c4ccccc4)C(C)=C1C3(C)C)[C@]1(OC(C)=O)CO[C@@H]1C[C@@H]2O [Paclitaxel] | -2.33 ± 4.8 | -3.89 ± 0.25 |
| CCCCNc1ncc(-c2ccc(CN3CCOCC3)cn2)c(NC2CCC(O)CC2)n1 (configuration not stated) | 94.6 ± 6.1 | 99.9 ± 5.7 |
| FC(F)(F)c1ccc(/C=C/c2nc(COc3ccc(CCCCn4ccnn4)cc3)co2)cc1 [Mubritinib (TAK 165)] | 107 ± 9 | 104 ± 7.6 |
| C#Cc1cccc(Nc2ncnc3cc(OCCOC)c(OCCOC)cc23)c1 [Erlotinib hydrochloride] | 108 ± 9.8 | 121 ± 20 |
| CSc1cccc(Nc2ncc3cc(-c4c(Cl)cccc4Cl)c(=O)n(C)c3n2)c1 | 92.8 ± 10 | 101 ± 7.8 |
| O=C(Nc1cc(Cl)cc2c1[nH]c1cnccc12)c1cccnc1 | 110 ± 1.9 | 110.7 ± 0.66 |
| Cn1cnc2nc(NCCO)nc(NCc3ccccc3)c21 [Iso-Olomoucine] | 119 ± 15 | 113 ± 9.7 |

| Compound | cell viability (Molm13) [%] | cell viability (Mv4-11) [%] |
| --- | --- | --- |
| O=C(Nc1nc2cccc(-c3ccc(CN4CCS(=O)(=O)CC4)cc3)n2n1)C1CC1 [Filgotinib (GLPG0634)] | 86.4 ± 6 | 107.7 ± 0.87 |
| N#C/C(=C\c1ccc(O)c(O)c1)C(=O)Nc1ccccc1 | 106 ± 6.4 | 115 ± 17 |
| Cc1cc2c(F)c(Oc3ncnn4cc(OC[C@@H](C)OC(=O)[C@H](C)N)c(C)c34)ccc2[nH]1 | 101 ± 38 | 106 ± 5.3 |
| O=C(NOCC1CC1)c1cc(Br)c(F)c(F)c1Nc1ccc(I)cc1Cl | 110 ± 11 | 113 ± 2.4 |
| CO[C@H]1C[C@@H]2CC[C@@H](C)[C@@](O)(O2)C(=O)C(=O)N2CCCC[C@H]2C(=O)O[C@H]([C@H](C)C[C@@H]2CC[C@@H](O)[C@H](OC)C2)CC(=O)[C@H](C)/C=C(\C)[C@@H](O)[C@@H](OC)C(=O)[C@H](C)C[C@H](C)/C=C/C=C/C=C/1C [Rapamycin (Sirolimus)] | 34.4 ± 8.5 | 43.3 ± 15 |
| Cc1cccc(-c2[nH]c(C(C)(C)C)nc2-c2ccc3c(c2)OCO3)n1 | 118 ± 26 | 107 ± 20 |
| Cc1ccc(C(=O)N(CCCN)[C@@H](c2oc3cc(Cl)ccc3c(=O)c2Cc2ccccc2)C(C)C)cc1 | 2.68 ± 8.6 | -0.7 ± 5.9 |
| Cn1cc(-c2ccc3nnc(Sc4ccc5ncccc5c4)n3n2)cn1 | 127 ± 6.4 | 104 ± 4.2 |
| Cn1cc(C2=C(c3cn(CCCSC(=N)N)c4ccccc34)C(=O)NC2=O)c2ccccc21 [Ro 31-8220 Mesylate] | 108 ± 2.3 | 102 ± 4 |
| O=C1Cc2c([nH]c3ccc(Br)cc23)-c2ccccc2N1 [KenPaullone] | 91.6 ± 2.8 | 95.2 ± 16 |
| CCCCCCCCCCCCCCCCCCOP(=O)([O-])OC1CC[N+](C)(C)CC1 [Perifosine (KRX-0401)] | 93.8 ± 14 | 110 ± 5.1 |
| COc1cc2ncc(-c3ccccc3)nc2cc1OC | 101 ± 4.1 | 113 ± 9.7 |
| COc1cc(/C=C(\C#N)C(N)=O)cc(CSc2nc3ccccc3s2)c1O | 112 ± 4.3 | 93.1 ± 5.8 |
| COc1cc(N2CCOCC2)ccc1Nc1ncc(Cl)c(Nc2ccccc2NS(C)(=O)=O)n1 | 108 ± 10 | 111 ± 24 |
| COc1cc2c(Nc3ccc(NC(=O)c4ccccc4)cc3)ncnc2cc1OCCCN1CCOCC1 | 87.8 ± 50 | 120 ± 19 |
| Cc1ccc(C(=O)Nc2ccc(CN3CCN(C)CC3)c(C(F)(F)F)c2)cc1C#Cc1cnc2cccnn12 | 6.99 ± 13 | 3.31 ± 4.5 |
| Cc1cc(Nc2cc(N3CCN(C)CC3)nc(/C=C/c3ccccc3)n2)n[nH]1 | 89.6 ± 1.1 | 105 ± 9.9 |
| O=C(NCCCNc1nc(Nc2cccc(NC(=O)N3CCCC3)c2)ncc1I)c1cccs1 | 95.7 ± 9.5 | 97.5 ± 5.3 |
